# According to paper PMC7862700, “An all-to-all approach to the identification of sequence-specific readers for epigenetic DNA modifications on cytosine”:
# How the values were obtained:
# Assay in all cases: DAPPL (digital affinity profiling via proximity ligation, sequencing); 10 mM Tris-HCl pH 7.5, 50 mM NaCl, 1 mM DTT, 4% glycerol, room temperature, 30 min; GST-TFs on glutathione beads, 16-mer random dsDNA library, 0.1% formaldehyde crosslink after washing; high values mean tight binding
# Conditions in all cases: protein: recombinant; tags: N-terminal GST; dsDNA, one strand shown
# GABPA = molecular target: T1, GABPA (Homo sapiens, UniProt Q06546 1-454)
# T1 sequence: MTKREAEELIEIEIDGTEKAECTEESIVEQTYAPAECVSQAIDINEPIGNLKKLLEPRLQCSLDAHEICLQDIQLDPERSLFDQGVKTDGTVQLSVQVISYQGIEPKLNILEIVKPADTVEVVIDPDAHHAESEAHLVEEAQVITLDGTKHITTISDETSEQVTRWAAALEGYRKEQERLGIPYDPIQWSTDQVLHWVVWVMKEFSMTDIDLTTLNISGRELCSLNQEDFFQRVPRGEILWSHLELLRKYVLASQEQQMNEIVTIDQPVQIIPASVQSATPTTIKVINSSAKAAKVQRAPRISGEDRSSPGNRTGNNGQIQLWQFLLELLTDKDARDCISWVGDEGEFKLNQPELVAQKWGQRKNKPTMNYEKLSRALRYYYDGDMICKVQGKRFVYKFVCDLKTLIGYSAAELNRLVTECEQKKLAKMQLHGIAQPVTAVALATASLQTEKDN
# Outline: (§1)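 Human transcription factors were made in yeast as GST fusions, captured on glutathione beads and barcoded with DNA. With a tag-only sample included, the pool was incubated with 200 nmole of a random double-stranded 16-mer DNA library in Tris/NaCl/DTT/glycerol buffer at room temperature for 30 min, then crosslinked with 0.1% formaldehyde after washing, ligated by proximity, amplified and sequenced. For binding signal, each hexamer's read frequency for a factor is divided by its frequency for the tag-only sample.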
# SPIC = molecular target: T2, SPIC (Homo sapiens, UniProt Q8N5J4 1-248)
# T2 sequence: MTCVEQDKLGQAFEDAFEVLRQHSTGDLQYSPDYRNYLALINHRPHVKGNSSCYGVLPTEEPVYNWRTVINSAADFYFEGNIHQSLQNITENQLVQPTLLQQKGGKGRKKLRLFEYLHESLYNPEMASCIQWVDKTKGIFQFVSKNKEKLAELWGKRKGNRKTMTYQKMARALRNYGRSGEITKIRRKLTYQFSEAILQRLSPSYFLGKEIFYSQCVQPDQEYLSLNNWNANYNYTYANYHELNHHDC
# Outline: as §1
# ELK4 = molecular target: T3, ELK4 (Homo sapiens, UniProt P28324-2 1-405)
# T3 sequence: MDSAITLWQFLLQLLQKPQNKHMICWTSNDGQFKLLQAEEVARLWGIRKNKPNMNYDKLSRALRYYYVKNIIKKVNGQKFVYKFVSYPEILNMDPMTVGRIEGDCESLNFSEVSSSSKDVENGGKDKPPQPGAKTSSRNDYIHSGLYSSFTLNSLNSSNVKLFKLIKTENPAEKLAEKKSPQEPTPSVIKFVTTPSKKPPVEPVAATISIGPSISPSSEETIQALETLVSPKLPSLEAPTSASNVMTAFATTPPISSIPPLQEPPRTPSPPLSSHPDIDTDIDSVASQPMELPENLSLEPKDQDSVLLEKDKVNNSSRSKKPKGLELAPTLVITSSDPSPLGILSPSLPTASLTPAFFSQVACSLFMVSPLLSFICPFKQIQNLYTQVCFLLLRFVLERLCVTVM
# Outline: as §1
# SPI1 = SPI1 (Homo sapiens, UniProt P17947 1-270)
# Outline: as §1
# ELF3 = molecular target: T4, ELF3 (Homo sapiens, UniProt P78545 1-371)
# T4 sequence: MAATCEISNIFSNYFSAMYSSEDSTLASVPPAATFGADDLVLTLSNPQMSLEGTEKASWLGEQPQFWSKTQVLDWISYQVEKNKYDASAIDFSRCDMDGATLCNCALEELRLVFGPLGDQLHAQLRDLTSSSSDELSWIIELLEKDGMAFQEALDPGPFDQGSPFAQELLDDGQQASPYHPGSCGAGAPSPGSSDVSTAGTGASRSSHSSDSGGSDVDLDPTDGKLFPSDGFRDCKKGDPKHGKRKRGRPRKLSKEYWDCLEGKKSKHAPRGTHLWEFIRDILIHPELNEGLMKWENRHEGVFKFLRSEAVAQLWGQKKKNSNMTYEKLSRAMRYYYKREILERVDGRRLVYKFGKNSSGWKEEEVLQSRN
# Outline: as §1
# ETV1 = ETV1 (Homo sapiens, UniProt P50549 1-477)
# Sequence of ETV1 (P50549 whole entry): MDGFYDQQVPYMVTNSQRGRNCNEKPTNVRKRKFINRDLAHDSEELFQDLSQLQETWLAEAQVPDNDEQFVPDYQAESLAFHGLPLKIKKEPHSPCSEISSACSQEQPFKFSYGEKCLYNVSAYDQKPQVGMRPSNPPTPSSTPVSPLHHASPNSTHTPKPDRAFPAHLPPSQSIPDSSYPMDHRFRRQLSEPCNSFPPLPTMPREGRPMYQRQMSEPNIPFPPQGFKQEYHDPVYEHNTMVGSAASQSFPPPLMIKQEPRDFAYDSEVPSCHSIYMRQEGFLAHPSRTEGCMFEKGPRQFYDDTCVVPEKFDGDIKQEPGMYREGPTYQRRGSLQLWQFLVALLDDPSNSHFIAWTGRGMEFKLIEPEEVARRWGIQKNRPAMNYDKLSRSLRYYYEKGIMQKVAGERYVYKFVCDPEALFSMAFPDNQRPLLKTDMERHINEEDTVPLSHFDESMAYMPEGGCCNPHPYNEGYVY
# Outline: as §1
# ELF5 = molecular target: T5, ELF5 (Homo sapiens, UniProt Q9UKW6-2 1-255)
# T5 sequence: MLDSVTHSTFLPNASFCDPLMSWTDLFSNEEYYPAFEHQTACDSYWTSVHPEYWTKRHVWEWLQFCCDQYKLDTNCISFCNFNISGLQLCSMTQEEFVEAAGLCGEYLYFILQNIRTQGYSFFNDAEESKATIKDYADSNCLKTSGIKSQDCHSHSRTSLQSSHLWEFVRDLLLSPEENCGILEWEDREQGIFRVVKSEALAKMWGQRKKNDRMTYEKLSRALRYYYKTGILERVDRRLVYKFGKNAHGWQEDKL
# Outline: as §1
# ETV3 = molecular target: T6, ETV3 (Homo sapiens, UniProt P41162-2 1-143)
# T6 sequence: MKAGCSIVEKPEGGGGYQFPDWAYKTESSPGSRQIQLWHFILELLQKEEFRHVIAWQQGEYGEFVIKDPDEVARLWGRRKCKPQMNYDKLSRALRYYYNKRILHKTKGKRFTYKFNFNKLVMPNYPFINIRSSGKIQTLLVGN
# Outline: as §1
# EHF = molecular target: T7, EHF (Homo sapiens, UniProt Q9NZC4 1-300)
# T7 sequence: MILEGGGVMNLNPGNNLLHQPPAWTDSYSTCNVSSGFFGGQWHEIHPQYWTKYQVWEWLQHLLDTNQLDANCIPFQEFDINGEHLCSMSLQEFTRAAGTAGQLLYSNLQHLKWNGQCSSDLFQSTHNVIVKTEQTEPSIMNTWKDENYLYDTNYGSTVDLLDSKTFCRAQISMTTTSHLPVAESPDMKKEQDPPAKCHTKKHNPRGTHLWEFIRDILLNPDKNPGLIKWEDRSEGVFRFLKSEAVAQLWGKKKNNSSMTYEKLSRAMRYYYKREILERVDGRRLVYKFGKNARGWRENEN
# Outline: as §1
# ELK3 = molecular target: T8, ELK3 (Homo sapiens, UniProt P41970 1-407)
# T8 sequence: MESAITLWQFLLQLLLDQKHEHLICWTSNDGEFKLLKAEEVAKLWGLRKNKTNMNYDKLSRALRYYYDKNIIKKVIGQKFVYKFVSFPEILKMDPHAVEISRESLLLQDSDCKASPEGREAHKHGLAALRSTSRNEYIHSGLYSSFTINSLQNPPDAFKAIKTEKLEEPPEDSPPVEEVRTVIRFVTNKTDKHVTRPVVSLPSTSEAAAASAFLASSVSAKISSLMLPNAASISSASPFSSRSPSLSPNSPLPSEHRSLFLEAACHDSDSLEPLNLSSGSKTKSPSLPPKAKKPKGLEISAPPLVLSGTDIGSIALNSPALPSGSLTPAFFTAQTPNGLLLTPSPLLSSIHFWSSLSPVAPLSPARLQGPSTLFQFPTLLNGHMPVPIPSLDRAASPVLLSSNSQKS
# Outline: as §1
# FEV = molecular target: T9, FEV (Homo sapiens, UniProt Q99581 1-238)
# T9 sequence: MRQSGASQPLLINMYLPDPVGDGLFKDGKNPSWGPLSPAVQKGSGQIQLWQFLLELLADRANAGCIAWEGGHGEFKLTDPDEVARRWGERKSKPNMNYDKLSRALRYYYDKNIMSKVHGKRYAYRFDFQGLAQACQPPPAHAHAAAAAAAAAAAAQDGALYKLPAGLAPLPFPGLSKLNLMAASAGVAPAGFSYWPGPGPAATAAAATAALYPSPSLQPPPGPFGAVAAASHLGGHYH
# Outline: as §1
# ERF = molecular target: T10, ERF (Homo sapiens, UniProt P50548 1-548)
# T10 sequence: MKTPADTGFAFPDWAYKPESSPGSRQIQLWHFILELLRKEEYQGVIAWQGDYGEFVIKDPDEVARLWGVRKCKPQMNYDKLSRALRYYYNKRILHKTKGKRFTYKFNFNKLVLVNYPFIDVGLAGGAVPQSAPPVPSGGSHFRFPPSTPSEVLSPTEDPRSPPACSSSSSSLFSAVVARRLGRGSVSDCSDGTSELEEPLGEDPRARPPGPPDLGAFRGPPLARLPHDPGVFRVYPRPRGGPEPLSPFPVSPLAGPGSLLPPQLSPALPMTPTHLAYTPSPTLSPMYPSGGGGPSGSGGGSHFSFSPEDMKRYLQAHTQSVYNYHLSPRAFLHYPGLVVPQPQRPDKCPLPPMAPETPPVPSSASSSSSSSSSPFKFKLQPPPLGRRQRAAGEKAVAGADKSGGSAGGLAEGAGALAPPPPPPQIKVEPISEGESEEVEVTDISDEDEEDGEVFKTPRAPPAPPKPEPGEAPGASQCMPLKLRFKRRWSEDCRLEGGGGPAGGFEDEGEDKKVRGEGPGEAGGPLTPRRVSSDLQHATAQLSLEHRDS
# Outline: as §1
# ETS2 = molecular target: T11, ETS2 (Homo sapiens, UniProt P15036 1-469)
# T11 sequence: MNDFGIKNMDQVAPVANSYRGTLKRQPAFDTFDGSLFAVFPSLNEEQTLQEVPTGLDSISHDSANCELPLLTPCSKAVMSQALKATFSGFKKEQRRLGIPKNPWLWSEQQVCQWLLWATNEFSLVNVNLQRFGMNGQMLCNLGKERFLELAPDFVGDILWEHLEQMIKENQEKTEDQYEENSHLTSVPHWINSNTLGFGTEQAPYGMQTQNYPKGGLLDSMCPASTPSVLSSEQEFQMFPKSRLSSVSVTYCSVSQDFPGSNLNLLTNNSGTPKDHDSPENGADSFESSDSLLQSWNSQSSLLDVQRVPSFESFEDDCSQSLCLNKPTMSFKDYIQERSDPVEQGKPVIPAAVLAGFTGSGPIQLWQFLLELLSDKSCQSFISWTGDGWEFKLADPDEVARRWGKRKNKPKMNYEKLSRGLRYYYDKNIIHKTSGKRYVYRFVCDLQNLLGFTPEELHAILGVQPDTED
# Outline: as §1
# ETV6 = ETV6 (Homo sapiens, UniProt P41212 1-452)
# Sequence of ETV6 (P41212 whole entry): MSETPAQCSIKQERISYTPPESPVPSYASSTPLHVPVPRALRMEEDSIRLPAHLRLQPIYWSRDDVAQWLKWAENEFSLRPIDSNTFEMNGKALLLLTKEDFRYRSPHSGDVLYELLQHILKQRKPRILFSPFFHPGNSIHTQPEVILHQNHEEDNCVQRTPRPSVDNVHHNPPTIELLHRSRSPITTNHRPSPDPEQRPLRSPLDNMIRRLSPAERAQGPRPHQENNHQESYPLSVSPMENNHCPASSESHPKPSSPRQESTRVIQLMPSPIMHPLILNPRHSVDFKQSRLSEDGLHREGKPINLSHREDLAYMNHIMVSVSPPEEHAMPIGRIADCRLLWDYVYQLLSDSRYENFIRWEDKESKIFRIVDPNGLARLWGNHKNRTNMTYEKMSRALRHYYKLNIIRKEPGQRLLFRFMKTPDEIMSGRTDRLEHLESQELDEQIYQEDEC
# Outline: as §1
sequence,measurement,setting,value
TGGCGC,binding signal,GABPA,"1.02 fold enrichment (6-mer frequency, TF over GST control)"
same,binding signal,SPIC,"1.1 fold enrichment (6-mer frequency, TF over GST control)"
same,binding signal,ELK4,"1.06 fold enrichment (6-mer frequency, TF over GST control)"
ATGAGG,binding signal,GABPA,"1.03 fold enrichment (6-mer frequency, TF over GST control)"
same,binding signal,SPI1,"1.4 fold enrichment (6-mer frequency, TF over GST control)"
same,binding signal,SPIC,"1.06 fold enrichment (6-mer frequency, TF over GST control)"
same,binding signal,ELF3,"1.17 fold enrichment (6-mer frequency, TF over GST control)"
same,binding signal,ETV1,"1.01 fold enrichment (6-mer frequency, TF over GST control)"
same,binding signal,ELF5,"1.11 fold enrichment (6-mer frequency, TF over GST control)"
same,binding signal,ETV3,"1.01 fold enrichment (6-mer frequency, TF over GST control)"
ATAGTC,binding signal,GABPA,"1.01 fold enrichment (6-mer frequency, TF over GST control)"
same,binding signal,SPIC,"1.1 fold enrichment (6-mer frequency, TF over GST control)"
same,binding signal,ELK4,"1.04 fold enrichment (6-mer frequency, TF over GST control)"
same,binding signal,ELF3,"1.07 fold enrichment (6-mer frequency, TF over GST control)"
AGTAGC,binding signal,GABPA,"1.03 fold enrichment (6-mer frequency, TF over GST control)"
same,binding signal,EHF,"1.01 fold enrichment (6-mer frequency, TF over GST control)"
same,binding signal,SPI1,"1.22 fold enrichment (6-mer frequency, TF over GST control)"
same,binding signal,ELK3,"1.05 fold enrichment (6-mer frequency, TF over GST control)"
same,binding signal,FEV,"1.04 fold enrichment (6-mer frequency, TF over GST control)"
same,binding signal,SPIC,"1.04 fold enrichment (6-mer frequency, TF over GST control)"
same,binding signal,ELF3,"1.03 fold enrichment (6-mer frequency, TF over GST control)"
same,binding signal,ETV1,"1.05 fold enrichment (6-mer frequency, TF over GST control)"
same,binding signal,ERF,"1.01 fold enrichment (6-mer frequency, TF over GST control)"
same,binding signal,ETS2,"1.07 fold enrichment (6-mer frequency, TF over GST control)"
same,binding signal,ELF5,"1.04 fold enrichment (6-mer frequency, TF over GST control)"
same,binding signal,ETV3,"1.08 fold enrichment (6-mer frequency, TF over GST control)"
same,binding signal,ETV6,"1.08 fold enrichment (6-mer frequency, TF over GST control)"
